Among the data in PubChem BioAssay are activity values, retold here.

Structures are written as SMILES.

This assay can be described thus: viability loss of caspase-8 NB7 cells with TRAIL – with/without TRAIL, luminescence panel, confirmation (AID 651596). To be noted: NB7 neuroblastoma + caspase-8, without TRAIL, NB7 Caspase-8, without TRAIL, mean of runs, at 10 µM.
Turning to `Cc1ccc(C(=O)Nc2nc3c(s2)CCCC3)o1`, the activity worked out at 69.2%.

Turning to `O=C(NOCc1ccccc1)c1ccc(Cl)cc1Cl`, the activity amounted to 55.5%.

Regarding `CC(=O)Nc1cc(-c2cccc(C(=O)NCCN(C)C)c2)cn2c(-c3cccc(C(F)(F)F)c3)cnc12`, the activity amounted to 89.8%.

For `COC(=O)[C@@H]1Cc2c([nH]c3ccccc23)C(C)(C)N1C(=O)CCl`, the activity is 98%.

For the molecule `O=C(NC1=NCCS1)c1cccs1`, the activity was -38%.

For `COc1ccc(C(=O)/C=C/Nc2cccc(O)c2)cc1`, the activity turned out to be 42.4%.

Regarding `O=C(Oc1cccc(/C=N/NC(=O)c2ccccn2)c1)c1ccc([N+](=O)[O-])cc1`, the activity came to 20.2%.

As to `Cc1ccc(C2CC(c3cccs3)=NN2C(=O)CCl)cc1` (stereo not given), the activity worked out at 98%.

On to `COc1ccccc1OCCNC(=O)c1ccc2c(c1)OCCO2`, for which the activity was 45.9%.

Regarding `Cc1nc2sc(-c3ccccc3)cc2c(=O)n1N`, the activity turned out to be 44.8%.

On to `CCCC(=O)OCCNc1cc(Sc2nccn2C)c2nonc2c1[N+](=O)[O-]`, for which the activity stood at 97.2%.

For `O=C(CCl)N=c1sccn1Cc1ccc(Cl)cc1Cl`, the activity is 99.2%.

On to `Cc1ccc(C(=O)Nc2ccc3c(c2)OCCO3)cc1`, for which the activity turned out to be 90.2%.

For the molecule `O=C(Nc1ccc(N2CCN(Cc3ccccc3F)CC2)cc1)c1ccc([N+](=O)[O-])o1`, the activity was determined as 98.8%.

For `CNC(=S)N1N=C(c2ccccc2)CC1c1ccc(Br)cc1` (stereo not given), the activity is -42.7%.

On to `Cc1c(C(=O)N2CCc3ccccc32)oc2ccccc12`, for which the activity was found to be 41%.

Turning to `CN(C)c1ccc(/C=N/NC(=O)c2ccccn2)cc1`, the activity is 65.2%.

For `CCOc1ncccc1C(=O)OCC(=O)Nc1ccc(-c2nc3ccc(C)cc3s2)cc1`, the activity was determined as 67%.

Consider `COc1cc2c3nnc(-c4ccc(F)cc4)c-3cn(Cc3ccc(C)cc3)c2cc1OC`, for which the activity was determined as 60.6%.

`Cc1ccc(-c2nn3c(C)nnc3c3ccccc23)cc1S(=O)(=O)NCc1ccccc1`: the activity stood at 51.6%.

Turning to `CCOc1ccc(NC(=O)Nc2cccnc2)cc1`, the activity was determined as 40.9%.

With `COc1ccc(Cn2c(SCc3cc(C)ccc3C)nc3cc(OC)c(OC)cc3c2=N)cc1`, the activity was 97.8%.

Turning to `O=C1N(c2ccccc2)CCN1c1ccccc1`, the activity worked out at 62.8%.

On to `CC1=C(C(=O)N(C)C)CC(CC(=O)NCCN2CCOCC2)C(=O)N1CCCN1CCCC1=O` (stereo not given), for which the activity was -4.97%.

`CC(=O)c1ccccc1OCC(O)CN1CCN(CCN2C(=O)c3cccc4cccc(c34)C2=O)CC1` (stereo not given): the activity worked out at 16.4%.

Consider `CCc1ccc(C(=O)Nc2cc(C)ccc2F)s1`, for which the activity was 27.4%.

Regarding `COCCOCCn1c(/C=C/c2ccccc2)nc2ccccc21`, the activity worked out at 77.1%.

With `COc1ccc(CC(N)c2csc(NC(=O)Nc3cccc(C(F)(F)F)c3)n2)cc1` (stereo not given), the activity amounted to 87%.

`CC(C)(CNC(=O)c1ccc([N+](=O)[O-])c(Cl)c1)CNC(=O)c1ccc([N+](=O)[O-])c(Cl)c1`: the activity stood at 60.3%.

`O=C(/C=C/c1cccnc1)/C=C/c1cccnc1`: the activity was 69.7%.

Regarding `O=C(N/N=C\c1cccc(OC(=O)c2ccco2)c1)c1ccc2c(c1)OCO2`, the activity was 74.1%.

`N/C(=N\OC(=O)c1ccccc1)c1ccn[nH]1`: the activity came to 68.1%.

Consider `O=C(Nc1ccccc1)c1cn2ccccc2n1`, for which the activity worked out at 55.7%.

As for `Cc1ccc(NC(=O)c2ccccc2)s1`, the activity came to 32%.

Regarding `Clc1nc2ccccc2cc1/C=N/Nc1nc2ccccc2[nH]1`, the activity amounted to 81.5%.

With `CCc1nnc(NC(=O)c2nc(S(=O)(=O)Cc3cccc(C)c3)ncc2Cl)s1`, the activity came out at 90.3%.

As for `COc1cccc(NC(=O)Nc2ccc3c(c2)nc(C)n3C)c1`, the activity was determined as 82.8%.

Turning to `O=C(Nc1nnc(/N=C/c2ccco2)s1)c1ccc(F)cc1`, the activity came out at 28.4%.

Consider `C/C(=N\NC(=O)c1ccc(Cl)cc1)c1cccs1`, for which the activity is 81.4%.

As to `O=C(CCS(=O)(=O)c1ccccc1)Nc1ccc(-c2nc3ccccc3s2)cc1`, the activity stood at 42.8%.
